# Compounds with a hit are over-represented: about 17% of the library has one in this group of screens.
# TGFb SMAD3 inh: qHTS for Inhibitors of TGF-b; HepG2 CAGA-GFP TGF-b/SMAD3 reporter, GFP fluorescence, 18 h; TGF-beta stimulated, 500 pg/mL final; Potency, µM (doses to about 46.1 µM), inactives show at the highest dose activity, negative = inhibition, usual class: inhibitors; 1.2% of 410,000 active; further: on the % scale 0 is the no-effect control and ±100 the full control effect; nearly all actives have a fitted effect of over 65% in size
#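 HEPG2 CAGA-GFP cells (1000/well, DMEM with 1% FBS) were pre-incubated 2 h at 37 degrees C, given compound by pin tool, then stimulated with TGF-beta at 500 pg/mL final for 18 h before per-cell GFP fluorescence imaging.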
# TDP1 cell CPT: qHTS for Inhibitors of human tyrosyl-DNA phosphodiesterase 1 (TDP1): qHTS in cells in presence of CPT; 12% of 420,000 active; Potency, µM (highest dose often 46.2 µM), inactives show at the top dose activity change, negative = growth inhibition, actives largely listed as inhibitors; chicken DT40 Tdp1-/-;hTDP1 cells + 20 nM CPT, ATP luminescence, 48 h; further: on the % scale 0 is the no-effect control and ±100 the full control effect; nearly all actives have a fitted effect of over 55% in size
#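 Chicken DT40 Tdp1-/- cells complemented with human TDP1, 400 cells/well, exposed to compounds plus 20 nM camptothecin for at least 48 h at 37 C; viability read as ATP content by CellTiter-Glo luminescence.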
# TDP1 cell noCPT: qHTS for Inhibitors of human tyrosyl-DNA phosphodiesterase 1 (TDP1): qHTS in cells in absence of CPT. DT40 Tdp1-/- hTDP1 cells, no CPT, ATP luminescence, 48 h. Potency, µM (series often up to 46.2 µM), inactives show top-dose activity change, negative = growth inhibition, hits mostly inhibitors. 15% of 420,000 active; further: on the % scale 0 is the no-effect control and ±100 the full control effect; nearly all actives have a fitted effect of over 55% in size
#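 No-CPT arm: Tdp1-/-;hTDP1 DT40 cells (400/well) plus compounds, incubated ≥48 hr at 37 °C. Readout CellTiter-Glo luminescence.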
# HT1080-NT tox: qHTS for induction of synthetic lethality in tumor cells producing 2HG: qHTS for the HT-1080-NT fibrosarcoma cell line. HT-1080-NT fibrosarcoma viability, CellTiter-Glo ATP luminescence, 48 h. Potency, µM (doses to about 46.1 µM), inactives show at the top dose activity, negative = less viability, most hits filed as cytotoxic. 1.6% of 360,000 active. AID 686970, 2013;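 further: NT is the 2HG producing partner of a matched IDH1 knockdown line; 0% = DMSO-treated cells and -100% = media-only wells without cells; nearly all actives have a fitted effect of over 55% in size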
#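 HT-1080-NT; 750 cells/well; 5% FBS RPMI; 48 h compound, 37 degrees C; CellTiter-Glo luminescence; curve fitting and curve-class assignment.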
# HT1080 IDH1KD tx: qHTS for induction of synthetic lethality in tumor cells producing 2HG: qHTS for the HT-1080-IDH1KD cell line; HT-1080 IDH1 knockdown viability, ATP luminescence, 48 h; 2% of 360,000 active; AID 686971, 2013; Potency, µM (titrated, usually from 46.1 µM), for the others: at the highest dose activity, negative = toxicity, most hits filed as cytotoxic;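 further: 0% = DMSO wells and -100% = cell-free medium wells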
#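 % activity derives from luminescence (CellTiter-Glo), normalised to DMSO and no-cell wells. HT-1080-IDH1KD cells, 750/well, had 48 h compound exposure at 37 °C.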
# HepG2 tox: qHTS for Inhibitors of TGF-b: Cytotox Counterscreen; Potency, µM (series often up to 46.1 µM), for the others: at the highest dose activity change, negative = cytotoxicity, actives largely listed as cytotoxic; AID 588856, 2011; HepG2 CAGA-GFP viability, ATP luminescence, 18 h; 0.76% of 410,000 active
#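 HepG2 CAGA-GFP cells (1000/well, DMEM with 1% FBS) received compound, then TGF-beta at 500 pg/mL final, and were incubated 18 hours at 37 degrees C. Viability was read by CellTiter-Glo luminescence. Media-only wells were set as complete cell-killing and DMSO as no toxicity.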
# * = called active by the depositor; ? = inconclusive; · = no result shown. The call rests on the fitted dose curve; in most records, active means well fitted curve in the direction sought with a large enough effect; inconclusive means small, poorly fitted or top-dose-only effect, or another doubt; inactive means no such curve, though single readings can be large; an effect the other way counts as inactive or inconclusive. Potency means the concentration at half of the fitted maximal effect.
SMILES,TGFb SMAD3 inh,TDP1 cell CPT,TDP1 cell noCPT,HT1080-NT tox,HT1080 IDH1KD tx,HepG2 tox
COc1ccc(C2/C=C\CN(C(=O)c3ccc(C)cc3)[C@H](Cc3ccccc3)C(=O)N2Cc2ccc(F)cc2)cc1 (some centres not stated),?,4.6µM*,5.8µM*,-7%,-18%,-9%
COCc1cccc(-c2csc(C(O)c3cccc(OC)c3)n2)c1 (configuration not stated),12%,18µM*,?,1%,-19%,-4%
COc1ccc(-n2c(/C=C/c3cccc(C(F)(F)F)c3)nc3ccccc3c2=O)cc1Cl,-17%,8.2µM*,13µM*,·,·,-15%
COc1ccc2cc3cc(C(=O)N4CCCCC4C)oc3nc2c1 (configuration not stated),1%,16µM*,?,-2%,0%,-30%
COc1ccccc1/C=C/c1nc2ccccc2s1,-8%,?,?,·,·,-4%
COc1ccc(NC(=O)C(C2CC2)n2c(=O)c(-c3ccccc3)nc3ccccc32)cc1 (configuration not stated),·,?,15µM*,1%,0%,·
CC[C@@H]1[C@H]2CCCC(=O)N3CC[C@@H](C[C@@H]1Nc1ccccc1)[C@@H]23,?,?,18µM*,?,15%,-8%
Cc1ccc(C(=O)N2CCc3cc(CNC(=O)c4ccccc4F)ccc32)cc1,-21%,?,21µM*,·,·,-17%
Cc1ccc(/C=C/C(=O)c2ccc(C)cc2)cc1,-6%,-26%,?,9%,7%,3%
COc1ccccc1NC(=O)CN(Cc1ccco1)C(=O)c1ccc(-n2nc(C)cc2C)cc1,7%,?,16µM*,7%,2%,4%
CSc1ccccc1OCc1cc(C(=O)N2CCc3sccc3C2)no1,-1%,?,0%,9%,12%,-6%
Cc1cccc(C)c1NC(=O)CSc1nc(-c2cccs2)cc(C(F)(F)F)n1,5%,15µM*,18µM*,·,·,22%
COc1ccc(OCCCC(=O)Nc2cccc(SC)c2)cc1,-9%,-3%,-19%,-2%,1%,-6%
CC(C)OC(=O)c1cc(NC(=S)Nc2ccc([N+](=O)[O-])cc2)cc(C(=O)OC(C)C)c1,-6%,9.2µM*,12µM*,?,21µM*,-11%
CCC(=O)N1CCc2cc(CNC(=O)c3ccc(F)cc3)ccc21,15%,-29%,-24%,·,·,-37%
N/C(=N\c1nc2c(c(=O)[nH]1)CCC2)Nc1cccc2ccccc12,7%,?,?,6%,-14%,-2%
COc1ccc(-n2c(SC3CCOC3=O)nc3ccccc3c2=O)cc1Cl (configuration not stated),0%,13µM*,?,-3%,2%,-3%
Cc1ccc(Nc2c(-c3ccc(N4CCOCC4)cc3)nc3ncccn23)c(C)c1,?,?,16µM*,-8%,-7%,-9%
C[C@@H](c1ccccc1)N1C[C@H](COCc2ccccc2)Oc2cc(N3CCC[C@H]3CO)ccc2S1(=O)=O,·,?,?,-14%,-14%,·
O=C(CCl)N(CCCNC(=O)C(F)(F)F)c1ccc([N+](=O)[O-])cc1,?,2.6µM*,6.5µM*,21µM*,7.3µM*,16µM*
C[C@@H](c1ccccc1)N1C[C@H](COCc2ccccc2)Oc2cc(N3CC[C@@H](O)C3)ccc2S1(=O)=O,·,?,?,?,-29%,·
CNS(=O)(=O)c1cccc2nsnc12,-5%,-12%,0.0073µM*,3%,-1%,-4%
COc1ccc(-c2n[nH]c(=S)n2-c2cc(OC)ccc2OC)cc1,-7%,-29%,-24%,-17%,-12%,-8%
